Bioassay records: PubChem, several laboratories
CYP2C19 inhib = inhibitors of human CYP2C19. P33261. CYP2C19 Supersomes, luciferin-H EGE luminescence, 30 min. inhibition, % at 5 µM. 96,000 tested, 21% active;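 active = CYP2C19 inhibition above a set limit at 5 µM in the primary screen, cut at about 50% in these data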;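 also: plate controls were negative control wells for no effect and 2.5 mM tranylcypromine positive control for full effect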
CYP2C9 inh = inhibitors of human CYP2C9 | CYP2C9 Supersomes, luciferin-H conversion, luminescence | inhibition, % at 5 µM | 96,000 tested, 20% active;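 active = blocking of liver enzyme CYP2C9 beyond about 50% at 5 µM, limit read from the data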
D1 mod = allosteric modulators of human D1 dopamine receptor | P21728 | HEK293 D1, CRE-luciferase, dopamine EC30 potentiation; actives deviate in either direction | B-score at 10 µM | 58,000 tested, 5.9% active | AID 641;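 active = luminescence count or its row- and column-corrected plate score outside the 99.7% band of the plate's sample wells, on either side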
CYP2C19 act = cytochrome P450 2C19 (human) activation. P33261. recombinant CYP2C19, luciferin-H EGE luminescence; hits give high values; 0 = fully inhibited enzyme, 1 = untreated enzyme. activation factor at 5 µM. 96,000 tested, under 10 active;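 active = activation factor of at least 2 at 5 µM in the primary screen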;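 also: 0 = wells with 2.5 mM tranylcypromine and 1 = vehicle-only wells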
DAT uptake mod = human DAT dopamine uptake with cocaine, either direction; LLC-PK1 hDAT cells, [14C]-dopamine uptake with cocaine IC80; actives deviate in either direction; AID 449768; Q01959; B-score at 10 µM; 110,000 tested, 1.3% active;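 active = Z score or B-score, a plate-position-corrected score, falls beyond the plate's 99.7% confidence bounds, in either direction; inactive = both scores lie inside the 99.7% bounds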;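 also: scored against the spread of the other compound wells on the same plate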
Target sequence (Q01959 whole entry, looked up): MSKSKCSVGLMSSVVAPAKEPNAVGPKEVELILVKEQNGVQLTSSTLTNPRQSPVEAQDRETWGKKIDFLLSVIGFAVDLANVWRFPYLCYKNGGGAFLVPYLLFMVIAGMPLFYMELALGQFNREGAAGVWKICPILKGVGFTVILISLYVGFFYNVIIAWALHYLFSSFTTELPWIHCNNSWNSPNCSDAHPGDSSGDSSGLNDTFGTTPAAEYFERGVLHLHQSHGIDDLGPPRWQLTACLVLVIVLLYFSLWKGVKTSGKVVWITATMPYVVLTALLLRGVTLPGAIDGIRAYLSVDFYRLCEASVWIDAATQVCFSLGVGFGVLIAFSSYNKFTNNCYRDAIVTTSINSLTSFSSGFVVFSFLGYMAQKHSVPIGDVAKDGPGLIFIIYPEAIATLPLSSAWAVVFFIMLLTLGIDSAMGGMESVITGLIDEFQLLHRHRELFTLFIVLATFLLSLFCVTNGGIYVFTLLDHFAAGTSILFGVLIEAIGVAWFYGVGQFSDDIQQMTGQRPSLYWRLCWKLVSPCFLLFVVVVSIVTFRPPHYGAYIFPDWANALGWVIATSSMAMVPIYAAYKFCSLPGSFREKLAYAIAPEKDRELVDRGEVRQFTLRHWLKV
CYP2C9 activ = CYP2C9 (human) activation; recombinant CYP2C9, luciferin-H conversion, luminescence; hits give high values; factor 1 = untreated enzyme, 0 = blocked; activation factor at 5 µM; 96,000 tested, 1.4% active;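 active = activation factor of 2 or more for CYP2C9 at a 5 µM dose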;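 also: 0 = sulfaphenazole-blocked wells and 1 = vehicle-only wells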
* = called active by the depositor; . = not tested or not shown. This is a sample that favours compounds with a hit; in the whole collection about 28% have one here.

SMILES	CYP2C19 inhib	CYP2C9 inh	D1 mod	CYP2C19 act	DAT uptake mod	CYP2C9 activ
O=C(CNC(=O)Cn1ccc2ccccc2c1=O)NCCCN1CCN(c2cccc(Cl)c2)CC1	10	10	.	0.9	-0.21	0.9
O=C(CCc1ccccc1)N1CCN(c2ccc(Cl)cc2)CC1	50*	44	.	0.5	1.4	0.6
O=C(NCc1nc2ccccc2[nH]1)c1ccc(Cl)c(S(=O)(=O)N2CCCC2)c1	65*	45	0.33	0.3	0.52	0.5
CCc1ccccc1NC(=O)CSc1nnc(Cn2nnc3ccccc32)n1C	.	.	.	.	0.14	.
CC1(C)NC(=O)N(CCOCCOc2c(Cl)cc(Cl)cc2Cl)C1=O	56*	40	.	0.4	-0.84	0.6
O=C(NNC1CC(=O)N(c2ccc3c(c2)OCCO3)C1=O)c1ccccc1 (stereo not given)	6	6	.	0.9	0.18	0.9
CCN(CC)C(=O)c1sc2nc(-c3ccncc3)[nH]c(=O)c2c1C	63*	21	-0.12	0.4	.	0.8
Cc1nc2ncnn2c(N2CCCC(C(=O)Nc3ccc4c(c3)CCC4)C2)c1C (stereo not given)	48	66*	-0.94	0.5	2.1	0.3
Cc1ccc(C)c(Cn2nnc3c(=O)[nH]c(C4CCCN(C(=O)C5CCC5)C4)nc32)c1 (stereo not given)	28	43	2.4	0.7	1.9	0.6
CCOC(=O)c1c(C)oc2c1c(C=NCC1CCCO1)c(O)c1ccccc12 (stereo not given)	11	27	0.12	0.9	-0.58	0.7
COc1ccc(-c2nc(CCNC(=O)c3cccs3)cs2)cc1	40	76*	.	0.6	1.2	0.2
CSc1oc(-c2ccco2)nc1S(=O)(=O)c1ccccc1	27	-193	.	0.7	-1.5	2.9*
COc1ccc2[nH]c3c(N4CC(C)OC(C)C4)ncnc3c2c1 (stereo not given)	54*	69*	.	0.5	1.8	0.3
CCCCNC(=O)CSc1nc2cc3c(cc2c(=O)n1CCCN(CC)CC)OCO3	-6	10	0.11	1.1	1.1	0.9
CCOc1ccc(S(=O)(=O)N2CCN(c3ccc(OC)cc3)CC2)c2cccnc12	17	42	.	0.8	-0.22	0.6
O=c1cc(C(F)(F)C(F)F)oc2ccccc12	-19	11	.	1.2	-0.27	0.9
Cc1cccc(CC2CC(=O)N(C3CCCCC3)C2=O)c1 (stereo not given)	99*	58*	-0.028	0	0.053	0.4
COc1cccc(C(=O)NCC2CCN(c3ccc(S(=O)(=O)N4CCOCC4)cc3)CC2)c1	56*	55*	-0.36	0.4	0.3	0.4
CCOC(=O)c1cnc(SC)nc1Sc1cc(Cl)ccc1Cl	-1	21	.	1	-1.2	0.8
Cc1ccc(C(=O)n2c3ccccc3c3ccccc32)cc1	7	78*	.	0.9	-1.8	0.2
COCCSc1nc2sc3c(c2c(=O)n1-c1ccccc1)CCN(C)C3	98*	33	.	0	0.8	0.7
CCCCOc1ccc(C(=O)Nc2cc(C)c(OCC(=O)N3CCOCC3)c(C)c2)cc1	.	.	.	.	0.89	.
Cc1cccc(NC(=O)CN(c2ccc(C(C)C)cc2)S(=O)(=O)c2c(C)nn(C)c2C)n1	96*	97*	.	0	0.34	0
O=C(Cc1c(C(=O)O)[nH]c2ccccc12)NC1CCN(Cc2ccccc2)CC1	.	.	0.51	.	.	.
CCc1ccc(-c2cc(C(F)(F)F)n3nc(C(=O)Nc4c(C)nn(Cc5ccc(F)cc5)c4C)cc3n2)s1	42	70*	.	0.6	0.23	0.3
Nc1nc2ccccc2n1CCOc1ccccc1Cl	56*	30	0.73	0.4	1.1	0.7
CC[C@@H]1[C@H]2CCCC(=O)N3CC[C@@H](C[C@H]1O)[C@@H]23	.	.	.	.	0.11	.
COc1ccc(C(=O)Nc2nc3ccc(S(C)(=O)=O)cc3s2)cc1	.	.	.	.	0.75	.
